Compounds with a hit are over-represented: about 19% of the library has one in this group of screens.
TDP1 cell noCPT = qHTS for Inhibitors of human tyrosyl-DNA phosphodiesterase 1 (TDP1): qHTS in cells in absence of CPT. hit rate 15% among 420,000. DT40 Tdp1-/- hTDP1 cells, no CPT, ATP luminescence, 48 h. Potency, µM (highest dose often 46.2 µM), usual class: inhibitors. AID 686978, 2013; also: nearly all actives have a fitted effect of over 55% in size
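No-CPT arm: Tdp1-/-;hTDP1 DT40 cells (400/well) plus compounds, incubated ≥48 hr at 37 °C. Readout CellTiter-Glo luminescence.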
IL-1B inflam inh = qHTS for Inhibitors of Inflammasome Signaling: IL-1-beta AlphaLISA Primary Screen | activity change, % at 57.5 µM | THP-1 LPS/ATP IL-1B secretion, AlphaLISA, 16 h; hits give low values | AID 743279, 2014 | hit rate 4.7% among 360,000; in the data active = activity change below about -50%; inconclusive = mostly about -30% to -49%
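Secreted IL-1B measured by AlphaLISA bead assay after 16 h compound exposure of THP-1 cells; compounds (final up to 57.5 uM) added 1 h before LPS (250 ng/mL) and ATP (1.25 mM) stimulation; lower signal means less secretion.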
TDP1 cell CPT = qHTS for Inhibitors of human tyrosyl-DNA phosphodiesterase 1 (TDP1): qHTS in cells in presence of CPT; chicken DT40 Tdp1-/-;hTDP1 cells + 20 nM CPT, ATP luminescence, 48 h; Potency, µM (titrated, usually from 46.2 µM), most hits filed as inhibitors; hit rate 12% among 420,000; AID 686979, 2013; also: nearly all actives have a fitted effect of over 55% in size
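Chicken DT40 Tdp1-/- cells stably complemented with human TDP1 were seeded at 400 cells/well in medium containing 20 nM camptothecin, exposed to pin-transferred compounds, and grown at 37 °C for at least 48 hr. Viability was read as ATP luminescence.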
HT1080 IDH1KD tx = qHTS for induction of synthetic lethality in tumor cells producing 2HG: qHTS for the HT-1080-IDH1KD cell line; HT-1080 IDH1 knockdown viability, ATP luminescence, 48 h; Potency, µM (series often up to 46.1 µM), usual class: cytotoxic; hit rate 2% among 360,000
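CellTiter-Glo luminescence after 48 h compound exposure at 37 degrees C of IDH1-knockdown HT-1080 cells in 5% FBS RPMI. %Activity scaled between DMSO wells and cell-free media wells, with curves fitted and assigned curve classes.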
HT1080-NT tox = qHTS for induction of synthetic lethality in tumor cells producing 2HG: qHTS for the HT-1080-NT fibrosarcoma cell line. HT-1080-NT fibrosarcoma viability, CellTiter-Glo ATP luminescence, 48 h. Potency, µM (series often up to 46.1 µM), actives largely listed as cytotoxic. hit rate 1.6% among 360,000;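 also: NT is the 2HG producing partner of a matched IDH1 knockdown line; nearly all actives have a fitted effect of over 55% in size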
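Compounds were tested in concentration-response format on HT-1080-NT cells for 48 hours at 37 degrees C. Cell viability came from CellTiter-Glo luminescence; curves were classified by r2, response magnitude and activity.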
Each line names hits and unclear results; the compound was inactive in the other large screens. Unless noted, calls follow the shape of the dose curve; as a rule, active = well fitted curve in the direction sought with a large enough effect; inconclusive = small, poorly fitted or top-dose-only effect, or another doubt; inactive = no such curve, though single readings can be large; an effect the other way counts as inactive or inconclusive.

Cc1cccc(C(=O)Nc2nc(C)c(C(=O)Nc3ccc4c(c3)CCC4)s2)c1	TDP1 cell noCPT inconclusive, TDP1 cell CPT 23.1µM, HT1080 IDH1KD tx inconclusive, HT1080-NT tox 11.2µM
O=C(N/N=C/c1ccc(F)cc1)c1cc(-c2ccc3c(c2)OCO3)n[nH]1	TDP1 cell noCPT 23µM, HT1080 IDH1KD tx inconclusive, HT1080-NT tox inconclusive
Cc1onc(-c2ccccc2)c1C(=O)Nc1nncs1	none
CC1(C(=O)NCCc2c[nH]c3ccccc23)CCN1Cc1csc2ccccc12 (stereo unspecified)	none
COc1ccc(CN(C)CC(O)COc2ccc(-c3ccccc3)cc2)cc1OC (stereo unspecified)	TDP1 cell noCPT inconclusive, IL-1B inflam inh -70.7, TDP1 cell CPT 18.4µM, HT1080 IDH1KD tx 20.6µM, HT1080-NT tox inconclusive
COc1ccc(-c2csc(NC(=O)COC(=O)c3ccco3)n2)cc1	TDP1 cell noCPT inconclusive, TDP1 cell CPT 23µM
COc1ccc(NC(=O)CC(c2ccccc2)c2ccco2)cc1 (stereo unspecified)	TDP1 cell noCPT 16.4µM, TDP1 cell CPT inconclusive, HT1080-NT tox inconclusive
CN1CCN(c2ccc(CNC(=O)C3(C)Cc4c(-c5ccccc5)ccnc4O3)cc2)CC1 (stereo unspecified)	TDP1 cell noCPT 21µM, TDP1 cell CPT 26µM
O=C(c1ccc2c(c1)N(Cc1cccc(Cl)c1)C(=O)c1ccccc1S2)N1CCOCC1	TDP1 cell noCPT inconclusive, TDP1 cell CPT 18µM (no result: IL-1B inflam inh, HT1080 IDH1KD tx, HT1080-NT tox)
CCOC(=O)Cc1csc(NC(=O)c2sc3nc4ccc(C)cc4cc3c2N)n1	none
O=C(Nc1ccc(Br)cc1)c1ccccc1Br	IL-1B inflam inh -56
COc1cc2c(cc1OC)C(C)N(C(=O)c1cc3c(=O)oc4ccc(C)cc4c3s1)CC2 (stereo unspecified)	TDP1 cell noCPT 15µM, TDP1 cell CPT 13µM
CCN(Cc1ccccc1)S(=O)(=O)CCNC(=O)c1ccccc1	none
O=C(NC1CCCCC1)N1CCN(c2ccccc2Cl)CC1	TDP1 cell CPT inconclusive
COc1ccc(OC)c(CCNC(=O)c2c(C)oc3ncn(C)c(=O)c23)c1	none (no result: IL-1B inflam inh, HT1080 IDH1KD tx, HT1080-NT tox)
O=C(/C=C/c1ccco1)Nc1sc2c(c1C(=O)O)CCC2	HT1080 IDH1KD tx inconclusive
Cc1c(Cl)c(=O)oc2cc(OCC(=O)N3CCCC(C)C3)ccc12 (stereo unspecified)	TDP1 cell noCPT inconclusive, TDP1 cell CPT inconclusive
O=C1c2ccccc2C(c2nnnn2-c2ccc3c(c2)OCCO3)N1CCCN1CCOCC1 (stereo unspecified)	none
CC(=O)Nc1ccc(NC(=O)CCn2nnc3ccccc32)cc1	TDP1 cell noCPT 23.1µM, TDP1 cell CPT inconclusive
Cc1noc(C)c1C(=O)N1CCCC(C(=O)c2cccc(OC(C)C)c2)C1 (stereo unspecified)	TDP1 cell noCPT inconclusive, TDP1 cell CPT inconclusive
COC(=O)c1ccc(NC(=S)Nc2ccccn2)cc1	TDP1 cell noCPT inconclusive, TDP1 cell CPT inconclusive
C[C@]12CCC[C@H](O1)c1c(cc3c(c1O)C(=O)c1c(O)cc(O)cc1C3=O)O2	TDP1 cell noCPT inconclusive, TDP1 cell CPT inconclusive
CCc1nc2ccc(C(=O)Nc3cccc(OCC(=O)N(C)C)c3)cn2c1N(CC)CCOC	TDP1 cell noCPT 16µM, TDP1 cell CPT 16µM, HT1080 IDH1KD tx inconclusive
Cc1ccc(NC(=O)CC2Oc3ccccc3NC2=O)cc1C (stereo unspecified)	none (no result: IL-1B inflam inh, HT1080 IDH1KD tx, HT1080-NT tox)
Cc1ccc(O)c(C(=O)CC(=O)c2ccccc2Cl)c1	TDP1 cell noCPT 4.6µM, TDP1 cell CPT 2.3µM, HT1080 IDH1KD tx 12µM, HT1080-NT tox inconclusive
COc1ccccc1CNS(=O)(=O)CCNCCc1ccccc1	none
CSC(=S)N/N=C/c1ccc(N(C)C)cc1	TDP1 cell noCPT 5.2µM, TDP1 cell CPT 4.6µM
O=C(O)c1ccccc1Nc1ccc([N+](=O)[O-])cc1	TDP1 cell noCPT 2.91µM, HT1080 IDH1KD tx inconclusive, HT1080-NT tox inconclusive
COc1ccc(CN2C(=O)c3ccccc3C(/C=N\OCc3ccc(F)cc3)C2=O)cc1 (stereo unspecified)	TDP1 cell noCPT 8.2µM, TDP1 cell CPT inconclusive, HT1080 IDH1KD tx inconclusive
